In the library only some 11% were active in any assay of this set; here they are far more common.
HPGD inh – inhibitors of human 15-hydroxyprostaglandin dehydrogenase (HPGD); purified HPGD, NADH fluorescence kinetic, PGE2 substrate; Potency, µM, inactives show top-dose activity change, negative = inhibition, hits mostly inhibitors; 4.3% of 150,000 active; active = well fitted inhibition curve with a large enough effect, not every such curve was filed as active; inconclusive = small, poorly fitted or top-dose-only effect, or another doubt; inactive = no such curve, though single readings can be large or run the other way; note: potency is the fitted concentration of half-maximal effect
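NADH formation kinetics: reaction with 30 uM PGE2 and 1 mM NAD+ (final), 20 nM enzyme, Tris-HCl pH 8 with Tween 20, after 15 min compound preincubation at room temperature. Fluorescence change, last versus first of five reads.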
ALDH1A1 block – blocks purified human ALDH1A1 activity. P00352. Purified ALDH1A1, NADH fluorescence, propionaldehyde substrate. Potency, µM (titrated, usually from 75.3 µM), for inactives: at the top dose activity, negative = inhibition, hits mostly inhibitors. 7.3% of 220,000 active; active = well fitted inhibition curve with a large enough effect, not every such curve was filed as active; inconclusive = small, poorly fitted or top-dose-only effect, or another doubt; inactive = no such curve, though single readings can be large or run the other way;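 note: potency is the fitted concentration of half-maximal effect; plate controls were no enzyme wells and a reference inhibitor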
Target sequence (P00352 whole entry, looked up): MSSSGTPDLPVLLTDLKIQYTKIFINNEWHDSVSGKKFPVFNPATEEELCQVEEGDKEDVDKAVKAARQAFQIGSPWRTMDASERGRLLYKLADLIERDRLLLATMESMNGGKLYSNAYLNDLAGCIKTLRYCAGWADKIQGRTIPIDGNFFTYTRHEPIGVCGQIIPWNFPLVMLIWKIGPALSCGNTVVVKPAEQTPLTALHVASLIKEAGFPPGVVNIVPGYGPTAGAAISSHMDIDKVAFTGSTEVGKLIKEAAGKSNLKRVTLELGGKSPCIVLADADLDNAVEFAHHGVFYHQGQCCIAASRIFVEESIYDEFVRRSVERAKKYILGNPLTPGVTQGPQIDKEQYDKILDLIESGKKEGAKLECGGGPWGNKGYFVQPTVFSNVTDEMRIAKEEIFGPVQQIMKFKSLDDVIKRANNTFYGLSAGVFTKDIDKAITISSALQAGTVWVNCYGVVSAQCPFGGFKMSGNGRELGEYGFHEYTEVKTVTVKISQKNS
IMPase inh – membrane-permeable compound that blocks inositol monophosphatase. P97697. CHO-M1 cells, IP1 accumulation, HTRF TR-FRET ratio. inhibition (IP1 accumulation), % at 46.1 µM. 120,000 tested, under 10 active; active = well fitted curve in the direction sought with a large enough effect in the signal ratio, not every such curve was filed as active; inconclusive = small, poorly fitted or top-dose-only effect, or a change in a side signal; inactive = no such curve, though single readings can be large or run the other way; the % refers to the signal ratio;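 note: cells stimulated with carbachol in lithium chloride buffer; plate controls were DMSO basal wells for no effect and reference inhibitor wells for full effect; higher means more IMPase inhibition seen as more IP1 and lower FRET ratio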
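Elevated IP1 in lysates lowers TR-FRET signal (665/620 ratio and 620 channel reported). Cells were CHO-M1, given carbachol (50 uM as added) plus 50mM LiCl, pH 7.4, 30 min, 37C; compounds titrated up to 46 uM; AC50 by Hill equation.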
NPSR antagonist – blocks cAMP signaling of the human neuropeptide S receptor | CHO-NPSR cells, cAMP TR-FRET, antagonist mode | Q6W5P4 | Potency, µM (titrated, usually from 38.3 µM), without a hit: at the highest dose activity change, negative = inhibition, hits mostly inhibitors | 1% of 220,000 active; note: potency is the fitted concentration of half-maximal effect; nearly all actives have a fitted effect of over 50% in size
PNC assembly inh – perinucleolar compartment assembly inhibition. PC3M PTB-GFP, PNC prevalence imaging, 16 h; hits give low values. activity change (PNC), negative = inhibition, % at 10 µM. AID 2417. 3.1% of 140,000 active;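 active = readout at or below -70, meaning at least 70% loss of cells showing the perinucleolar compartment, a nuclear body marking cancer cells; inconclusive = readout between -30 and a set limit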;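 note: plate controls were DMSO wells for no effect and camptothecin positive control wells for full effect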
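PC3M cells stably expressing PTB-GFP, 750–1000 cells/well, treated 16 h at 37 °C with compound (23 nl of library stock), in duplicate. After paraformaldehyde fixation and Hoechst stain, imaged at 20x; PNC prevalence scored by image analysis.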
IMPase Li inh – IMPase inhibition in cells with lithium potentiation; CHO-M1 cells, IP1 TR-FRET (IP-One), carbachol + lithium; Potency, µM (highest dose often 59.4 µM), for the others: at the top dose activity, negative = IMPase inhibition, actives largely listed as inhibitors; 0.35% of 210,000 active; AID 1457;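 note: IP1 builds up when IMPase is blocked and the TR-FRET signal falls; potency is the fitted concentration of half-maximal effect; plate controls were basal vehicle for no effect and high inhibitor control for full effect; nearly all actives have a fitted effect of over 50% in size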
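IP1 accumulation measured by competitive TR-FRET in lysed CHO-M1 cells after 30 min compound exposure at 37C, with a small lithium addition to potentiate weak responses. Hill-equation AC50 from ratio and donor-channel data.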
Numbers without * were called inactive; ? = inconclusive; · = no result shown; [ ] = dose if it differs, or a comment. Unless noted, calls come from the whole dose curve; as a rule, active = well fitted curve in the direction sought with a large enough effect; inconclusive = small, poorly fitted or top-dose-only effect, or another doubt; inactive = no such curve, though single readings can be large; an effect the other way counts as inactive or inconclusive. Unless noted, % is set by controls: 0 for no effect and ±100 for the full control effect.

SMILES	HPGD inh	ALDH1A1 block	IMPase inh	NPSR antagonist	PNC assembly inh	IMPase Li inh
Cc1oc(-c2nc3ccccc3n2C)cc1C(=O)c1ccccc1	35µM*	?	9	-19%[46.1 µM]	-13	-5%
O=C(NCCCN1CCOCC1)c1ccc2c(=O)n(CCc3ccccc3)c(=O)[nH]c2c1	-8%	?	4	2%[46.1 µM]	-95*	27%[38.3 µM]
Cc1ccc(C(=O)/C=C/c2ccccc2)o1	-17%	-9%	-3	-9%[46.1 µM]	0	29%[38.3 µM]
CCc1ccc(C(=O)Nc2cc(C)ccc2F)s1	·	13%	·	-20%	·	30%
O=C(C1CCC(CNc2nc(=S)[nH]c3ccccc23)CC1)N1CCN(c2ccccn2)CC1 (configuration not stated)	-20%	?	0	2%[46.1 µM]	17	10%[38.3 µM]
Cc1cc(C(=O)CSc2nncs2)c(C)n1-c1c(C)n(C)n(-c2ccccc2)c1=O	-3%	-1%	22	-9%[46.1 µM]	5	20%[38.3 µM]
Cc1ccc(S(=O)(=O)C2(C(=O)NC3CCCCC3C)CC2)cc1 (configuration not stated)	·	-7%	·	3%	·	-2%
CCCN1CCC(=NNC(=O)CSc2cc(C)c(Br)cc2C)CC1	14µM*	?	4	11%	-22	-14%
CN(C)c1ccc(N2C(=O)CC(Nc3ccc(N4CCOCC4)cc3)C2=O)cc1 (configuration not stated)	1%	?	9	-12%[46.1 µM]	?	3%
Cc1c(NC(=S)N/N=C/c2ccc(N(C)C)cc2)c(=O)n(-c2ccccc2)n1C	?	?	·	-3%	14	7%
COc1ccc(/C=N/NC(=S)NC2CCS(=O)(=O)C2)cc1OC (configuration not stated)	?	-14%	-1	-11%[46.1 µM]	-100*	10%[38.3 µM]
Cc1ccc(C)c(CN2CCNC2=O)c1	-13%	3%	-24	-12%[46.1 µM]	?	-22%[38.3 µM]
Cc1ccc(Cn2nnc3c(=O)[nH]c(C(=O)NCc4ccco4)nc32)cc1	-25%	4%	-12	-4%[46.1 µM]	32	-6%[38.3 µM]
COc1ccc(C(=O)c2ccc(N3CCN(C4CC(=O)NC4=O)CC3)cc2)cc1F (configuration not stated)	?	8.9µM*	1	-16%[46.1 µM]	19	-13%[38.3 µM]
COc1cccc(/C=c2\sc3nc(-c4cccs4)nn3c2=O)c1OC	14µM*	4%	7	-8%[46.1 µM]	?	4%[38.3 µM]
Cc1ccc(C(=O)CC2(O)C(=O)N(Cc3ccc4c(c3)OCO4)c3ccccc32)cc1 (configuration not stated)	-18%	1.4µM*	15	-22%[46.1 µM]	-5	19%[38.3 µM]
COc1ccc(NC(=O)CC2Sc3ncnn3C2=O)cc1 (configuration not stated)	7.9µM*	0.4µM*	7	2%	24	4%
COc1ccccc1N1CCN(/N=C/c2cc([N+](=O)[O-])ccc2Cl)CC1	·	22µM*	·	-17%	·	34%
O=C(CN1CCOCC1)Nc1ccc(S(=O)(=O)NC2CCCCC2)cc1	?	?	-9	27%[46.1 µM]	?	-17%[38.3 µM]
COc1cccc(N=Nc2c(=O)[nH]n3c(=O)c4c([nH]c23)CCC4)c1	14µM*	-6%	·	-38%	31	17%
CC(=O)CSc1nc2ccccc2s1	-11%	-15%	-1	-2%[46.1 µM]	32	-2%[38.3 µM]
CCc1nc(N)c(C#N)c(-c2cccc3ccccc23)c1C	-24%	8%	-5	28%[46.1 µM]	-100*	6%
COc1cc(/C=C(/C(=O)c2cccs2)c2nc3ccccc3[nH]2)cc(OC)c1O	?	?	19	13µM*	-2	89%[38.3 µM]
c1ccc(-c2n[nH]c3ccccc23)cc1	14µM*	?	-3	9%[46.1 µM]	17	-6%[38.3 µM]
CCN(CC)S(=O)(=O)c1ccc(Cl)c(C(=O)NCc2ccco2)c1	·	?	·	2%	·	8%
C/C(=N/OCC(=O)Nc1ccc(C)cc1C)c1cccs1	7.9µM*	20%	0	-17%[46.1 µM]	31	21%[38.3 µM]
COc1cnc(N(C)C)nc1Sc1cccc(Cl)c1	?	?	7	-22%[46.1 µM]	29	12%[38.3 µM]
O=C(NC(=S)N1CCCc2ccccc21)c1ccccc1	-10%	?	9	-8%[46.1 µM]	91	-17%[38.3 µM]
COc1cccc(NC(=O)C2CCCN(S(=O)(=O)c3cccc4nonc34)C2)c1 (configuration not stated)	·	1%	4	-5%	·	-2%
